The record followed here is PubChem BioAssay (NCATS).

Results filed as inconclusive are left out. Active and inactive are the calls of the source. Unless noted, calls come from the whole dose curve; as a rule, active = well fitted curve in the direction sought with a large enough effect; inconclusive = small, poorly fitted or top-dose-only effect, or another doubt; inactive = no such curve, though single readings can be large; an effect the other way counts as inactive or inconclusive. Where only a bound is given, the exact number is not on record here.

The target of experiment [1] is Lysosomal acid glucosylceramidase (Homo sapiens) (UniProt P04062). Put plainly: Glucocerebrosidase-p2 (AID 348; in the data active = potency below about 10 µM; note: potency is the fitted concentration of half-maximal effect). To be noted: purified GBA, blue fluorogenic substrate, 40 min. The method in brief:
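Normal human glucocerebrosidase (0.2 nM) with blue fluorogenic substrate (80 uM final) in citrate/phosphate pH 5.9 with 10mM sodium taurocholate, 0.01% tween-20; 40 min RT, NaOH/glycine stop; fluorescence Ex 365/Em 440; AC50 from a titration from 0.6 nM upwards.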

Experiment [2] has as its target Cytochrome P450 1A2 (Homo sapiens) (UniProt P05177). Briefly: p450-cyp1a2 (AID 410; calls by dose curve; note: potency is the fitted concentration of half-maximal effect). The method in brief:
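Read-out is luminescence from luciferin produced by CYP1A2 demethylation of Luciferin-ME (100uM, at Km). Detection reagent stopped the 60 min NADPH-dependent reaction; signals were normalized to 57 uM furafylline.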

Experiment [3] can be described thus: NFAT Signaling Pathway (AID 444; active = well fitted curve in either direction with a large enough effect, not every such curve was filed as active;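 note: carbachol stimulus at about its EC50 of 1 µM final; % is set by controls: 0 for no effect and ±100 for the full control effect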). To be noted: Jurkat NFAT-bla M1, carbachol, beta-lactamase ratio, 5 h; at 7.69 µM (top of the series) unless noted. The method in brief: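 Jurkat cells with NFAT-driven β-lactamase reporter and co-expressed M1 receptor, stimulated with carbachol (final 1 uM, ~EC50), compound titration, 5 h at 37 °C. CCF4 loaded 1 h at RT; 460/530 nm ratio gave %activity and AC50.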

The nature of experiment [4]: Stat Signaling Pathway (AID 446; active = well fitted curve in either direction with a large enough effect, not every such curve was filed as active;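 note: ME-180 cervical cancer cells given 40 pM IL-6 alongside compound; SIE-controlled beta-lactamase reporter measured as 460/530 nm FRET emission ratio; % is set by controls: 0 for no effect and ±100 for the full control effect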). The settings on record: ME-180 SIE beta-lactamase reporter, IL-6 stimulated, 5 h; at 7.69 µM (top of the series) unless noted. In short, it runs like this: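 Compound effects on IL-6-induced STAT reporter activity were measured in ME-180 cells. After overnight culture, cells were co-treated with 40 pM IL-6 for 5 hrs before beta-lactamase substrate loading at room temperature.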

The target in experiment [5] is Glucocorticoid receptor (Homo sapiens) (UniProt P04150). Put plainly: GR-EFC Redistribution (AID 451; calls by dose curve; note: potency is the fitted concentration of half-maximal effect). The settings on record: CHO-K1 GR-EFC translocation, beta-gal luminescence, 2 h. In short, it runs like this: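 CHO-K1 cells expressing nuclear EA and GR-ED fragments of b-gal; compounds titrated up to 46 uM final, 2 h at 37 C. GR nuclear translocation read as complemented b-gal luminescence after 1 h RT detection.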
Glucocorticoid receptor (Homo sapiens), sequence (P04150 whole entry, looked up, the tested form may be a part): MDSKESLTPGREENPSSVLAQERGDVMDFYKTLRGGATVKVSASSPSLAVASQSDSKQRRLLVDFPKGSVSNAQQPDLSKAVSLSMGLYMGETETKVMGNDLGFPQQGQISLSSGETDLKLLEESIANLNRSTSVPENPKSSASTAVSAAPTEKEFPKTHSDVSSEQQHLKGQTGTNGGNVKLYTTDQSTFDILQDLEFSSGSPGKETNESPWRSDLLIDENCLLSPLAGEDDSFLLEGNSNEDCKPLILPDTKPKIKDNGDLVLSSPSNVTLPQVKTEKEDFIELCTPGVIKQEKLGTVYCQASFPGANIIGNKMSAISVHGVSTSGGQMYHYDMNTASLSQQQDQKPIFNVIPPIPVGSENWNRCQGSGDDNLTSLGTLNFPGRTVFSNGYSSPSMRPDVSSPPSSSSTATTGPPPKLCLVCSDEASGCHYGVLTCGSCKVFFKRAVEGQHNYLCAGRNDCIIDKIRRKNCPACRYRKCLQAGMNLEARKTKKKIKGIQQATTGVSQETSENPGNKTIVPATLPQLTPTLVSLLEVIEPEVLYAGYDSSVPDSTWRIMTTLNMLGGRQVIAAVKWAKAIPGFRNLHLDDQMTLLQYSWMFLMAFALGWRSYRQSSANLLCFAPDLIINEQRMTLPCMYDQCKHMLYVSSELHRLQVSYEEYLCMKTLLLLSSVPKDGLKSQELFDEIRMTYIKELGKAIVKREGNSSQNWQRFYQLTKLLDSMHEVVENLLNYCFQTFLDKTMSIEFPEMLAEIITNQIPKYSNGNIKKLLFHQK

Experiment [6] deals with Mitogen-activated protein kinase 10 (Mus musculus) (UniProt Q61831). Briefly: JNK3 AlphaScreen Assay (AID 530; active = well fitted curve in either direction with a large enough effect, not every such curve was filed as active;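 note: kinase came from lysate of stimulated human HepG2 cells; signal reports phosphorylation of biotinylated GST-cJun 1-79 at Ser73 with 10 µM ATP; % is set by controls: 0 for no effect and ±100 for the full control effect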). The method in brief: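 HepG2 lysate (IL-1b/TNFa pre-activated) + biotin-GST-cJun 1-79 + anti-pSer73 cJun; cpd titration, 15 min RT; ATP 10 uM start; Tris pH 7.6, MgCl2, DTT, vanadate; beads in EDTA buffer; AlphaScreen.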
A general note: Bead proximity is the source of the signal in Alpha formats.

Experiment [7] has as its target 3',5'-cyclic-AMP phosphodiesterase 4B (Homo sapiens) (UniProt Q07343). Put plainly: qHTS Assay for Inhibitors of PDE-IV (AID 607; active = well fitted activation curve with a large enough effect in the main read-out, with a control signal flat, not every such curve was filed as active; note: % of control where 0% means no effect). The method in brief: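 ACTOne HEK293 cells carry a modified cAMP-gated CNG channel and express endogenous PDE4; plated 1000 cells/well, compounds up to 22.9 uM final. Membrane-potential dye fluorescence (ex 535/em 590) was read; parental cells received 10 uM forskolin + 100 uM RO 20-1724.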
Background: Quantitative high-throughput screening tests each substance at several concentrations.

Experiment [8] can be described thus: qHTS Assay for Lipid Storage Modulators (AID 1519; calls by dose curve). To be noted: Drosophila S3 cells, BODIPY lipid droplet/cell ratio, laser cytometry, cells loaded with oleic acid; for activity change, negative = inhibition: at 57.5 µM (top of the series). In short, it runs like this: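 Cells seeded at 5,000 per well were treated with compounds over a concentration series and loaded with oleic acid (400 uM, as added). Lipid droplet fluorescence (488 nm excitation, 500-530 nm channel) was read by laser-scanning cytometry and normalized to 20 uM Triacsin C.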

Experiment [9] deals with Dual specificity protein kinase CLK4 (Homo sapiens) (UniProt Q9HAZ1). Briefly: qHTS Assay for Inhibitors of CDC-like Kinase 4 (Kinase-Glo Assay) (AID 1770). Note: nearly all actives have a fitted effect of over 65% in size. Note: potency is the fitted concentration of half-maximal effect. The method in brief:
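Luminescent ATP-depletion read-out (Kinase-Glo) after 4.5 h room-temperature reaction of Clk4 (25 nM final) with RS peptide (100 uM) and ATP (1 uM), pH 7.5 Tris buffer with MgCl2 and DTT.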

For experiment [10] the target is unchanged. Put plainly: qHTS Assay for Inhibitors of CDC-like Kinase 4 (ADP-FP Assay) (AID 1795). Note: nearly all actives have a fitted effect of over 60% in size. Note: potency is the fitted concentration of half-maximal effect. The method in brief: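 Kinase activity was measured as ADP production using Transcreener orange tracer (4 nM) and ADP antibody (1 ug/mL) fluorescence polarization, with ADP calculated from a calibration curve. The 1 h reaction contained 6.25 nM Clk4, 1 uM ATP and 100 uM RS peptide at pH 7.5 with Mg2+.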

Experiment [11] concerns the target Ubiquitin carboxyl-terminal hydrolase 1 (Homo sapiens) (UniProt O94782). Put plainly: Inhibitors of USP1/UAF1: Pilot qHTS (AID 504865).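 Note: rhodamine fluorescence freed from ubiquitin-rhodamine substrate followed over time; top concentration of the series differs between compounds; % is set by controls: 0 for no effect and ±100 for the full control effect; nearly all actives have a fitted effect of over 35% in size.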 The method in brief:
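Deubiquitinase activity followed as kinetic rhodamine fluorescence release from 150 nM Ub-Rho. 1 nM USP1/UAF1 with compound, after 15 min room-temperature preincubation, in HEPES pH 7.8 buffer containing TCEP, EDTA, BSA and Tween-20.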

For experiment [12], the target named is Glucocorticoid receptor (Homo sapiens) (UniProt P04150). Put plainly: GR-GFP Redistribution (AID 450;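 active = compounds whose dose series gives a full or clear partial fitted curve of increased nuclear translocation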; note: potency is the fitted concentration of half-maximal effect). To be noted: U2OS GR-GFP nuclear translocation, laser cytometry, 2 h.
Experiment [13] in a line: qHTS Assay for Identification of Small Molecule Agonists for Hypoxia Response Element Signaling Pathway (AID 914; active = well fitted activation curve with a large enough effect in the signal ratio, with a control signal flat, not every such curve was filed as active; the % refers to the signal ratio; note: % of control where 0% means no effect). To be noted: ME-180 HRE-bla reporter, beta-lactamase ratio, CoCl2, 17 h; activation: stronger effect = higher value. In short, it runs like this:
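Cells were plated overnight, pin-dosed with compound in a titration series, co-stimulated with EC50 CoCl2 and incubated 17 hours at 37 degrees Celsius. CCF4 substrate was then loaded, and AC50 values came from the 460nm/530nm ratio.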

The target of experiment [14] is Cytochrome P450 3A4 (Homo sapiens) (UniProt P08684). Put plainly: qHTS Assay for Inhibitors and Substrates of Cytochrome P450 3A4 (AID 884). Note: % is set by controls: 0 for no effect and ±100 for the full control effect; nearly all actives have a fitted effect of over 50% in size. In short, it runs like this:
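Luminescent readout of luciferin produced by CYP3A4 (20 nM) dealkylation of Luciferin-PPXE, 25 uM (its KM). NADPH-driven reaction ran 60 min at RT after 10 min compound preincubation; data scaled to 57 uM ketoconazole as 100% inhibition.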

For experiment [15] the target is unchanged. Put plainly: qHTS Assay for Activators of Cytochrome P450 3A4 (AID 885). Note: nearly all actives have a fitted effect of over 65% in size. Note: potency is the fitted concentration of half-maximal effect. In short, it runs like this:
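CYP3A4 activity: Luciferin-PPXE O-dealkylation, 25uM substrate, 200mM KPO4, RT throughout. Read-out is luciferase luminescence; higher values reflect activation.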

Experiment [16] deals with Dual specificity protein kinase CLK4 (Homo sapiens) (UniProt Q9HAZ1). Put plainly: qHTS Assay for Inhibitors of CDC-like Kinase 4 (ADP-Glo Assay) (AID 1771). Note: nearly all actives have a fitted effect of over 70% in size. Note: potency is the fitted concentration of half-maximal effect. The method in brief: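 In this ADP-Glo format, 1 uM ATP and 100 uM RS peptide served as substrates for 25 nM Clk4 in Mg2+/EGTA/DTT/Triton buffer; reactions ran 1 hr at room temperature before luminescent ADP quantification.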
Dual specificity protein kinase CLK4 (Homo sapiens), sequence (Q9HAZ1 whole entry, looked up): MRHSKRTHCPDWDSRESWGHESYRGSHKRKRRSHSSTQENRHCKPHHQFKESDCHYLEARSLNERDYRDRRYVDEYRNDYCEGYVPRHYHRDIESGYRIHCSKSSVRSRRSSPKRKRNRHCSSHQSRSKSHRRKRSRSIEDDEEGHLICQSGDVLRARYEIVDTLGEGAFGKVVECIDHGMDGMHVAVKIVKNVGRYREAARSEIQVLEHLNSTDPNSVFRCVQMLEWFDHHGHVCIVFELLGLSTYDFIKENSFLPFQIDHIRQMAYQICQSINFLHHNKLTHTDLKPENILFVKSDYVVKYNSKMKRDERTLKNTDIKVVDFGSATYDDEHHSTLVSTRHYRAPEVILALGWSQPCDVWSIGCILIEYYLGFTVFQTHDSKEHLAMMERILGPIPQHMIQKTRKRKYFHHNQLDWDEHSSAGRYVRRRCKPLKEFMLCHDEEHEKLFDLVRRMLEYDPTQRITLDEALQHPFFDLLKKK

Experiment [17] is described as follows: AP1 Signaling Pathway (AID 357; active = well fitted curve in either direction with a large enough effect, not every such curve was filed as active;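 note: ME-180 reporter cells stimulated with EGF at its EC50 level; % is set by controls: 0 for no effect and ±100 for the full control effect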). To be noted: ME-180 (cervical carcinoma) AP-1-bla reporter, EGF-induced, beta-lactamase ratio, 5 h; at 7.69 µM (top of the series) unless noted. The method in brief: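 Titration-series screen for positive or negative modulators of EC50 EGF-induced signaling in ME-180 cells carrying an AP-1-driven beta-lactamase reporter. After 5 hours at 37 degrees Celsius, CCF4 460nm/530nm emission ratio gave %Activity; AC50 values derived.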

For experiment [18], the target named is Cytochrome P450 2C19 (Homo sapiens) (UniProt P33261). Briefly: qHTS Assay for Inhibitors and Substrates of Cytochrome P450 2C19 (AID 899). Note: % is set by controls: 0 for no effect and ±100 for the full control effect; nearly all actives have a fitted effect of over 60% in size. In short, it runs like this:
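Signal comes from luciferase acting on luciferin released by CYP2C19-mediated hydroxylation of Luciferin-H EGE, 10uM (KM). Assay mix: 5nM enzyme, 50mM KPO4; 60 min at 37C with NADPH regeneration. Data normalized against 57uM ketoconazole.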

Setting [19] is: measured here: cell count channel max response.
The mark [20] stands for this setting: measured here: lipid channel max response.

Ubiquitin carboxyl-terminal hydrolase 1 (Homo sapiens), sequence (O94782 whole entry, looked up): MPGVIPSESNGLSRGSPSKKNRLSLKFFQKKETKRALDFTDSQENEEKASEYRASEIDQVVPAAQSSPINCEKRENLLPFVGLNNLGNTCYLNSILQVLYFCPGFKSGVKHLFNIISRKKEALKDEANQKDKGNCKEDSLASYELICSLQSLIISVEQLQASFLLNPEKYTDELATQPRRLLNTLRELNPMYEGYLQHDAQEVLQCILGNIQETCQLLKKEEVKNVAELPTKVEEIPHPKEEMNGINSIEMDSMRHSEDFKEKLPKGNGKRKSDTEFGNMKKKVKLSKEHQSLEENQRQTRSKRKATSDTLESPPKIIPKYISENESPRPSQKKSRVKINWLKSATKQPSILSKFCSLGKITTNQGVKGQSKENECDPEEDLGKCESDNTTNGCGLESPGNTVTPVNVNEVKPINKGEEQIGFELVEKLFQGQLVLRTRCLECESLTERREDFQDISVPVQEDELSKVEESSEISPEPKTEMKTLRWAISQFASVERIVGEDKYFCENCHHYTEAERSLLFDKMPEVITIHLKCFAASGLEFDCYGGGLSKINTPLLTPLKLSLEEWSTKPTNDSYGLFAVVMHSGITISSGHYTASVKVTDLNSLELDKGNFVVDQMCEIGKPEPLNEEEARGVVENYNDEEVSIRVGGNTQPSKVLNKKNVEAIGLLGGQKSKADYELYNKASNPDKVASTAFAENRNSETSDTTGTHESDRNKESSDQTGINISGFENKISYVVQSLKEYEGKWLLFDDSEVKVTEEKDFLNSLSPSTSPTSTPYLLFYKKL
Lysosomal acid glucosylceramidase (Homo sapiens), sequence (P04062 whole entry, looked up): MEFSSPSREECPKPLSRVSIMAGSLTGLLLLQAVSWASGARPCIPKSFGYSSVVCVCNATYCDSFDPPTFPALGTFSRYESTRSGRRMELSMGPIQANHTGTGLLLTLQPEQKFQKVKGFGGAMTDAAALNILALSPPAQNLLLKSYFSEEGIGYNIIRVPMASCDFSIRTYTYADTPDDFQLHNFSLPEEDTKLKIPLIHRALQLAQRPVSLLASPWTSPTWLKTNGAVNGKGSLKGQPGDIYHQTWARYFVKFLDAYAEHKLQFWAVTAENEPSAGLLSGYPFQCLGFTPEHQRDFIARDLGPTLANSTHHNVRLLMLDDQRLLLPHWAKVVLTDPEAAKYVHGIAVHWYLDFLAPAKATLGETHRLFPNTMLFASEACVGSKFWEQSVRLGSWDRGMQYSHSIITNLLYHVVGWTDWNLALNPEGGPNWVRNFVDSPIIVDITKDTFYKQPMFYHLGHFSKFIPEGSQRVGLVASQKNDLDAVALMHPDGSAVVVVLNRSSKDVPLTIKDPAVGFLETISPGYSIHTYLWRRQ
Cytochrome P450 3A4 (Homo sapiens), sequence (P08684 whole entry, looked up): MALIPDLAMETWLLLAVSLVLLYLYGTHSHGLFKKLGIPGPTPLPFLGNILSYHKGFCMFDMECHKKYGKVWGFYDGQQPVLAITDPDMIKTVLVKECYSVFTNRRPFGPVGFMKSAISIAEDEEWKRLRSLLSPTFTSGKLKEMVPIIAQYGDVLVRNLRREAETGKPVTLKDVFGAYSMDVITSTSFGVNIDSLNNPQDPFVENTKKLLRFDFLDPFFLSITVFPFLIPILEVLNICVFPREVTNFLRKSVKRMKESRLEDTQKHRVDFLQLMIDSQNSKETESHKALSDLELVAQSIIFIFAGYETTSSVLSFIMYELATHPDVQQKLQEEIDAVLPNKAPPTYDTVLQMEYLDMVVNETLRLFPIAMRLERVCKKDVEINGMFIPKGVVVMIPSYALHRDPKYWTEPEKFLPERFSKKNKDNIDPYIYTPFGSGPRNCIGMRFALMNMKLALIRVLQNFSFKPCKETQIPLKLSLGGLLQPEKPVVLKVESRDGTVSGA
3',5'-cyclic-AMP phosphodiesterase 4B (Homo sapiens), sequence (Q07343 whole entry, looked up): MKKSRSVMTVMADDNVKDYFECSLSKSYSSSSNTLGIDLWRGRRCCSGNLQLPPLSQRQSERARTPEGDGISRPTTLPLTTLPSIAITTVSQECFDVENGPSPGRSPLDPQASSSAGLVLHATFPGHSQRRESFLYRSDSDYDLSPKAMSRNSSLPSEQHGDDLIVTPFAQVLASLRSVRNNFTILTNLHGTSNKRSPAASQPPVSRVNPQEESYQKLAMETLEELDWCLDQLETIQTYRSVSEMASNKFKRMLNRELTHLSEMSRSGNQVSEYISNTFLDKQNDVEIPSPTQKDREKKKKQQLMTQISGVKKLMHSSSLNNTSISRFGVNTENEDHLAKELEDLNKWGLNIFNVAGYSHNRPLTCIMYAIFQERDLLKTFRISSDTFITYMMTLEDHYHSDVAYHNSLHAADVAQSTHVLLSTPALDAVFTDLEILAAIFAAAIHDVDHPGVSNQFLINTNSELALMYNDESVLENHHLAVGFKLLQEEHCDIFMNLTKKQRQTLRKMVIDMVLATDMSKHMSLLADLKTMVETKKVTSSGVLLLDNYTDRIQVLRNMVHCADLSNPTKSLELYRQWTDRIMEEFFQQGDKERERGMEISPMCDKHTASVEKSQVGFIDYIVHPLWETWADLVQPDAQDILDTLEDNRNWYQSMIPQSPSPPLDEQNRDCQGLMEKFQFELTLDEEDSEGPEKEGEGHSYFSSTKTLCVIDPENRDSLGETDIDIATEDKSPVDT
Cytochrome P450 1A2 (Homo sapiens), sequence (P05177 whole entry, looked up): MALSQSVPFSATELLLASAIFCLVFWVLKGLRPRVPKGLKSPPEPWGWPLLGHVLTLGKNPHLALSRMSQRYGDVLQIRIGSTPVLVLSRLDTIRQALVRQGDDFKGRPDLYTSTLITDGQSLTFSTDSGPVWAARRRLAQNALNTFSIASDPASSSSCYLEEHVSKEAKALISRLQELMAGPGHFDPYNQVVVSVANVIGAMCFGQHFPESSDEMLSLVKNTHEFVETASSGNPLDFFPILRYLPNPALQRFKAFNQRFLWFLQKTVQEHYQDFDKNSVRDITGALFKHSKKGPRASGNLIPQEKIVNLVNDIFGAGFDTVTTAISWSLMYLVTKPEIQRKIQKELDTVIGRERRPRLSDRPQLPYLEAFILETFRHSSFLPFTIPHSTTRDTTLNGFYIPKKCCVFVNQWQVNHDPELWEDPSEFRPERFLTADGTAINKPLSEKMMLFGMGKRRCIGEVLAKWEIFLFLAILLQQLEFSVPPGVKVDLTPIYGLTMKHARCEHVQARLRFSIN
Cytochrome P450 2C19 (Homo sapiens), sequence (P33261 whole entry, looked up): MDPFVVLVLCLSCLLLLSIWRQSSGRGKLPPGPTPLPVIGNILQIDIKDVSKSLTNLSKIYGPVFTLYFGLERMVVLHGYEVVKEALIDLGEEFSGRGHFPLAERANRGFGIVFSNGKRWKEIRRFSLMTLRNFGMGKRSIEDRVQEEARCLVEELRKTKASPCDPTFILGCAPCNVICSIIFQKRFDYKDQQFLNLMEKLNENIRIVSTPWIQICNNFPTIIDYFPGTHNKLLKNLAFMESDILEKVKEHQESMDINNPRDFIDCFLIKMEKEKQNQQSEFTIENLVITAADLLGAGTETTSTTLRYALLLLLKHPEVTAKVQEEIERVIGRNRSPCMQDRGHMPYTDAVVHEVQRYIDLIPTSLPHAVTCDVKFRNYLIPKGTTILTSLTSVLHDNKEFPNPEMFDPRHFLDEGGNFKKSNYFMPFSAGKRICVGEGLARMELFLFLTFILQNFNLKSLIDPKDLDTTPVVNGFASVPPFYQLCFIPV

In the case of `CN1CCN(c2ncc3ncc(=O)n(-c4ccccc4)c3n2)CC1`, the Potency in [1] is > 11.4 µM (inactive); in experiment [2], 2.51 µM (active); in experiment [5] it was > 46 µM (inactive). Moreover, the activity change, negative = inhibition in [3] is -18.4% (inactive); in [8], 4.96% (inactive). Also, the activity, negative = inhibition in experiment [4] was -9.93% (inactive). Also, the Potency entry in [6], in [7], in experiment [9], in experiment [10] and in experiment [11] was “inactive” throughout. In addition, the max response worked out at 21.7% in experiment [8] (setting [19]) and 23.9% in experiment [8] (setting [20]).

`FC(F)(F)c1ccccc1-c1ccc2ncnc(NCCN3CCOCC3)c2c1`: the Potency in experiment [1] is 8.84 µM (active); in experiment [12], > 46 µM (inactive); in [5], > 46 µM (inactive). The activity change, negative = inhibition is 10.2% (inactive) in [3] and -5.53% (inactive) in experiment [8]. The activity, negative = inhibition in [4] is -13.9% (inactive). The Potency result in experiment [6], in experiment [9], in [10] and in experiment [11] was “inactive” throughout. For the same compound, the activation in experiment [13] was -0.346% (inactive). Also, the max response was 3.86% in experiment [8] (setting [19]) and -2.12% in experiment [8] (setting [20]).

For the compound `CN1CCN(c2ncc3nc(-c4ccc(Cl)cc4)c(=O)n(Cc4ccc(F)cc4)c3n2)CC1`, the Potency in experiment [1] was > 11.4 µM (inactive); in [2], 31.6 µM (active); in experiment [12], > 9.22 µM (inactive); in [5], > 46 µM (inactive); in experiment [15], 15.8 µM (active). In addition, the Potency entry in experiment [7], in experiment [14], in experiment [9], in [16], in experiment [10] and in [11] was “inactive” in each case. In addition, the activity change, negative = inhibition in [8] was -1.37% (inactive). Besides, the results for the max response in experiment [8] (setting [19]) and in experiment [8] (setting [20]) were 15.9% and 10.5%, respectively.

Turning to `COc1ccccc1-c1ccc2ncnc(NCc3cnc(C)cn3)c2c1`, the Potency was > 11.4 µM (inactive) in experiment [1]; > 46 µM (inactive) in [12]; > 46 µM (inactive) in [5]; 15.8 µM (active) in experiment [9]; 17.8 µM (active) in experiment [16]. Also, the activity change, negative = inhibition in experiment [17] was -23.9% (inactive); in [3], 3.25% (inactive); in experiment [8] it was 2.78% (inactive). Also, in experiment [4], the activity, negative = inhibition is -25.2% (inactive). Besides, the Potency result in [6], in experiment [7], in experiment [15] and in experiment [11] was “inactive” each time. In addition, the max response in experiment [8] (setting [19]) was 13.2%; in experiment [8] (setting [20]), 14%.

Take `COc1cccc(Nc2ncc3ncc(=O)n(C)c3n2)c1`: the Potency is > 11.4 µM (inactive) in [1]; 1.58 µM (active) in experiment [2]; > 9.22 µM (inactive) in [12]; > 46 µM (inactive) in experiment [5]; 0.891 µM (active) in [9]; 1 µM (active) in [16]. In addition, the activity change, negative = inhibition was 0.44% (inactive) in experiment [3] and 4.86% (inactive) in experiment [8]. Further, the activity, negative = inhibition in [4] was -17.5% (inactive). Moreover, the Potency result in [7], in [15], in experiment [18] and in experiment [11] was “inactive” throughout. Moreover, the max response stood at 11.1% in [8] (setting [19]) and 14.9% in experiment [8] (setting [20]).

With `COc1cccc(-c2ccc3ncnc(NCCN4CCOCC4)c3c2)c1`, the activity change, negative = inhibition in experiment [17] was -12.4% (inactive); in experiment [8], -1.99% (inactive). Also, the activity, negative = inhibition in [4] was -15.6% (inactive). Besides, the Potency in experiment [12] is > 46 µM (inactive); in experiment [5], > 46 µM (inactive); in [9], 1.78 µM (active); in [16], 1 µM (active); in [10], 0.631 µM (active). The Potency result in experiment [6] and in [11] was “inactive” each time. Moreover, the max response was -14.3% in experiment [8] (setting [19]) and -15.9% in experiment [8] (setting [20]).

For `CN1CCN(c2ncnc3ccc(-c4cccc(NS(C)(=O)=O)c4)cc23)CC1`, the Potency in experiment [1] was > 11.4 µM (inactive); in experiment [2] it was 25.1 µM (active); in experiment [12], > 46 µM (inactive); in [5], > 46 µM (inactive); in [9], 6.31 µM (active); in [16] it was 7.94 µM (active). Also, the Potency in experiment [10] is 10 µM (active). Besides, the activity, negative = inhibition in [4] is -16.1% (inactive). For the same compound, the Potency result in [6], in experiment [15] and in experiment [11] was “inactive” throughout. For the same compound, in experiment [8], the activity change, negative = inhibition is -4.99% (inactive). Besides, the max response in [8] (setting [19]) was -11.5%; in experiment [8] (setting [20]) it was -16%.
